# Data: article PMC12215968
# Experiments:
# [1] = molecular target: Eukaryotic translation initiation factor 3 subunit C (UniProt Q99613); assay: cross-linking mass spectrometry
# [2] = molecular target: Peptidyl-prolyl cis-trans isomerase A (UniProt P62937); assay: cross-linking mass spectrometry
# Thymosin beta-4 = Thymosin beta-4 (UniProt P62328); assay: cross-linking mass spectrometry
# [3] = molecular target: 26S proteasome non-ATPase regulatory subunit 2 (UniProt Q13200); assay: cross-link between two proteins; cross-linking mass spectrometry
# [4] = molecular target: Adenylyl cyclase-associated protein 1 (UniProt Q01518); assay: as above
# [5] = molecular target: Elongation factor 1-alpha 2 (UniProt Q05639); assay: as above
# [6] = molecular target: Heat shock protein HSP 90-beta (UniProt P08238); assay: as above
# [7] = molecular target: Putative heat shock protein HSP 90-beta-3 (UniProt Q58FF7); assay: as above
# Histone H1.2 = Histone H1.2 (UniProt P16403); assay: as above
# Histone H2B type F-S = Histone H2B type F-S (UniProt P57053); assay: as above
# Junctophilin-2 = molecular target: T1, Junctophilin-2 (UniProt Q9BR39); assay: as above
# T1 sequence: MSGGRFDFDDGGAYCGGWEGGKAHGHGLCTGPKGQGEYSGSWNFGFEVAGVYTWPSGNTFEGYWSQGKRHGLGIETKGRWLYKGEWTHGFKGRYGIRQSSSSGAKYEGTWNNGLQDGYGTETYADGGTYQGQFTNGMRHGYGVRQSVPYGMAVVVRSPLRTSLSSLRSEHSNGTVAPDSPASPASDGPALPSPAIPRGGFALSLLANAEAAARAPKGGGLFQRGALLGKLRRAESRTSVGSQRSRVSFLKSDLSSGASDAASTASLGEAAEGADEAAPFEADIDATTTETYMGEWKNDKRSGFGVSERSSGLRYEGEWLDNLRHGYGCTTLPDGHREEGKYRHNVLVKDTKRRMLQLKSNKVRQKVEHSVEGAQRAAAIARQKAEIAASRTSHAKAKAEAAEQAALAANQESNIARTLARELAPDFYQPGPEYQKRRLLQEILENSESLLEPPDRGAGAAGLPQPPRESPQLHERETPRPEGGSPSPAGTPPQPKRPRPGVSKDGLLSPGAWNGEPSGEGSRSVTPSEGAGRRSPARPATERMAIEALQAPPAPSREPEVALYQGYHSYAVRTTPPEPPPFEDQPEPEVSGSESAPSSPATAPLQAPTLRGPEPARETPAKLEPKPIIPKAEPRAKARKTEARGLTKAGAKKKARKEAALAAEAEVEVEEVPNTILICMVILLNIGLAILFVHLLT
# [8] = molecular target: Large ribosomal subunit protein eL24 (UniProt P83731); assay: as above
# [9] = molecular target: Ribosomal protein eL42-like (UniProt Q969Q0); assay: as above
# Thymosin beta-10 = Thymosin beta-10 (UniProt P63313); assay: as above
# [10] = molecular target: Ubiquitin-conjugating enzyme E2 L3 (UniProt P68036); assay: as above
# [11] = molecular target: Ubiquitin-like FUBI-ribosomal protein eS30 fusion protein (UniProt P62861); assay: as above
# [12] = molecular target: Ubiquitin-ribosomal protein eS31 fusion protein (UniProt P62979); assay: as above
substance,measurement,setting,value
"Small ribosomal subunit protein uS15, P62277",listed as a hit,[1],yes
"Actin, cytoplasmic 1, P60709",listed as a hit,[2],yes
same,listed as a hit,Thymosin beta-4,yes
"26S proteasome regulatory subunit 8, P62195",listed as a hit,[3],yes
"Actin, alpha cardiac muscle 1, P68032",listed as a hit,[4],yes
"Large ribosomal subunit protein uL13, P40429",listed as a hit,[5],yes
O60361,listed as a hit,[6],yes
same,listed as a hit,[7],yes
"Non-histone chromosomal protein HMG-17, P05204",listed as a hit,Histone H1.2,yes
"Histone H2A type 1, P0C0S8",listed as a hit,Histone H2B type F-S,yes
"Histone H2B type 1-C/E/F/G/I, P62807",listed as a hit,Junctophilin-2,yes
"Large ribosomal subunit protein eL8, P62424",listed as a hit,[8],yes
"Large ribosomal subunit protein uL1, P62906",listed as a hit,[9],yes
"Actin, cytoplasmic 2, P63261",listed as a hit,Thymosin beta-10,yes
"Ubiquitin-ribosomal protein eS31 fusion protein, P62979",listed as a hit,[10],yes
"Elongation factor 2, P13639",listed as a hit,[11],yes
"Histone H2A type 1-D, P20671",listed as a hit,[12],yes
"Histone H2A type 1-B/E, P04908",listed as a hit,[12],yes
